Assay outcomes deposited in PubChem BioAssay by several laboratories.
Only some compounds are listed: those with a hit (about 3.9% of all), similar ones and a draw of the others.
PrPC TRFRET = cell surface PrPC inhibition, primary TR-FRET screen. TR-FRET read-out. inhibition, % at 13.8 µM. actives 0.43% (n = 370,000). AID 720596; in the data active means inhibition above about 24%; further: 0% = median of the test wells and 100% = reference compound wells
GDH-TPI counter-1 = GDH-TPI coupled enzyme inhibition counter-screen. GDH-TPI coupled enzyme counterscreen, NADH absorbance. inhibition, % at 4.8 µM. actives 1.2% (n = 360,000). AID 588335; in the data active means inhibition above about 30%;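 further: 0% = DMSO wells and 100% = wells lacking the enzyme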
FBA Mtb inh = Mtb fructose-bisphosphate aldolase inhibition; P9WQA3; purified M. tuberculosis FBA, fluorescence read-out; actives 2.3% (n = 360,000); inhibition, % at 1 µM;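 further: 0% = vehicle and 100% = reference inhibitor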
Target sequence (P9WQA3 whole entry, looked up): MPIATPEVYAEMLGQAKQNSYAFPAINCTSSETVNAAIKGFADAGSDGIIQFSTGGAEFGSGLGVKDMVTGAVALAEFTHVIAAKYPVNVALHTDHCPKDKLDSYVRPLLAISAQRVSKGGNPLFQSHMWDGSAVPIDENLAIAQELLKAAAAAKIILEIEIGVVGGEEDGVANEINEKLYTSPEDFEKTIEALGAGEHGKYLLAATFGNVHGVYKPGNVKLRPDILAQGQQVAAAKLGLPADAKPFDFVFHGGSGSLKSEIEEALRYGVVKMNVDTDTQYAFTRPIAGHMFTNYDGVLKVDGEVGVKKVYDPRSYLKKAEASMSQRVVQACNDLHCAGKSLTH
Vc quorum ag = inducers of Vibrio cholerae quorum light production without autoinducers; V. cholerae BH1578 lux reporter, luminescence, 6 h; activation, % at 18.7 µM; actives 0.16% (n = 350,000); AID 588436; in the data active means activation mostly above about 9.7%, no sharp cut-off
3CLpro inhibitor = SARS-CoV 3CLpro protease inhibition; actives 0.14% (n = 290,000); P0C6X7; recombinant SARS-CoV 3CLpro, quenched FRET peptide cleavage; inhibition, % at 6 µM; in the data active means inhibition above about 12%
Mtb FBA confirm = confirmation of M. tuberculosis fructose-bisphosphate aldolase inhibitors. actives 78% (n = 5,600). purified M. tuberculosis FBA, fluorescence read-out. inhibition, % at 1 µM. shares compounds with FBA Mtb inh;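 further: 0% = vehicle wells and 100% = reference inhibitor wells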
GDH-TPI counter-2 = counter-screen for M. tuberculosis FBA inhibitors: GDH-TPI coupled enzyme inhibition. shares compounds with FBA Mtb inh. actives 81% (n = 5,600). inhibition, % at 1 µM. AID 652141. GDH-TPI coupled enzyme counterscreen, fluorescence; in the data active means inhibition above about 10%
GDH-TPI DR = counter-screen for M. tuberculosis FBA inhibitors: GDH-TPI dose response | actives 79% (n = 170) | IC50, µM | shares compounds with FBA Mtb inh | GDH-TPI coupled enzyme assay, fluorescence, artifact counterscreen | AID 652145; call rule not given here
* = called active by the depositor; i = inactive; . = no result shown; + = active, no number. Unless noted, no stated cut-off is given here; in the data, active means inhibition above about 27%; inactive means the rest.

SMILES	PrPC TRFRET	GDH-TPI counter-1	FBA Mtb inh	Vc quorum ag	3CLpro inhibitor	Mtb FBA confirm	GDH-TPI counter-2	others
CCCCc1cc(=O)oc2cc(OC(C)C(=O)NCC3CCC(C(=O)O)CC3)c(Cl)cc12 (centres undefined)	5	8	6	0	0	.	.
CC(C)C[C@@H](CN)NC(=O)c1nc[nH]c1C(=O)N[C@@H](CC(=O)O)C(=O)CNC[C@H](C)NC(=O)c1nc[nH]c1C(=O)N[C@@H](CC(=O)O)C(=O)O	-4	5	5	-1	.	.	.
COc1ccc(-c2ccc3c(=O)cc(-c4ccsc4)oc3c2)cn1	-6	15	48*	-1	.	10	1
O=C(NCc1ccccn1)c1cc(-c2ccc(-c3ccccc3)cc2)nc2ccccc12	2	16	37*	1	3	20	15*
CC(=O)N1CCC2(CC1)CC(=O)c1cc(OCC(=O)NCc3ccc(C)cc3)ccc1O2	2	3	51*	0	-8	-6	-4
COc1cc(/C=N/NC(=O)C(N)=O)cc(OC)c1O	-8	14	51*	0	-2	+	+
CCOc1ccc(-c2cc(C(C)=O)c3n(c2=O)CCC3)cc1	-3	.	.	.	.	.	.
CCOc1ccc(C2/C(=C(\O)c3ccc(OC)c(OC)c3)C(=O)C(=O)N2c2cc(C)on2)cc1OC (centres undefined)	-10	27	-2	.	-8	.	.
Cn1c(/C=N/Nc2nc3ccccc3[nH]2)nc2ccccc21	-13	9	3	0	5	.	.
COc1ccccc1C(=O)NCC(=O)OCC(=O)c1ccc2c(c1)-c1ccccc1C2	-6	26	4	-2	4	.	.
O=C(NCCO)c1cccc(-c2cc(Nc3ccc(OC(F)(F)F)cc3)ncn2)c1	-3	.	.	.	.	.	.
CCOC(=O)c1c(NC(=O)Cn2nnc(-c3ccccc3Cl)n2)sc(C)c1C	2	10	110*	i	2	0	-5
COc1c(C)oc2cc(O)ccc2c1=O	1	11	87*	0	-3	58*	40*
COC(=O)[C@H](CC(C)C)N(CCc1cn(Cc2ccccc2)nn1)S(=O)(=O)c1ccc(F)cc1Br	5	.	.	.	.	.	.
CCOC(=O)c1nn(-c2ccc(OCC)cc2)c2nc(-c3ccco3)c(C#N)c(=O)n12	0	30	4	0	-5	.	.
Cc1ccc(N(C(=O)c2ccco2)C(C(=O)NC2CCCC2)c2cccnc2)cc1C (centres undefined)	9	-2	5	i	4	.	.
CCn1cc(-c2cc(C(=O)O)c3ccccc3n2)cn1	5	3	54*	i	1	60*	44*
CCOC(=O)[C@@]12CCC3=C1N(CCC3)C(=O)[C@H](CC(=O)NCCCN1CCCC1=O)C2	1	.	.	.	.	.	.
CCOC(=O)C1CCN(C(=O)COC(=O)/C=C/c2cccc(OC)c2OC)CC1	-7	14	-1	i	.	.	.
Cc1cccc(OCC(=O)OCC(=O)c2c(N)n(C)c(=O)n(C)c2=O)c1	6	-1	-1	i	1	.	.
COc1ccc(N2C(=O)c3ccccc3NC2c2ccc(NC(C)=O)cc2)c(OC)c1 (centres undefined)	-6	5	42*	1	2	91*	64*
COc1ccc(-c2ccc(C(=O)NCc3ccco3)c3occc23)c(C)c1	6	-3	28*	-6	.	56*	50*
CCN1C[C@@H]2[C@@H]3C(=O)N(C)C(=O)[C@@H]3[C@](C)(C1=O)N2C(=O)c1ccc(C(F)(F)F)cc1	3	15	6	i	.	.	.
N#Cc1c2ccccc2nc2ccccc12	-10	-2	28*	i	-1	182*	117*
CN1CC=C2C(C#N)=C(N)C(C#N)(C#N)[C@H](c3cccc(Cl)c3)C2C1 (some centres undefined)	4	12	28*	1	8	9	0
SMILES	PrPC TRFRET	GDH-TPI counter-1	FBA Mtb inh	Vc quorum ag	3CLpro inhibitor	Mtb FBA confirm	GDH-TPI counter-2	others
O=C(COC(=O)c1ccccc1NCCO)Nc1cccc(S(=O)(=O)NC2=NCCCCC2)c1	-1	9	53*	-1	.	-5	-7
O=c1nc2ccc(Cl)cn2c2ccc(S(=O)(=O)N3CCCCC3)cc12	-6	11	60*	-2	6	1	5
CC(C)CNC(=O)c1cc2nc(C3CC3)cc(C(F)(F)F)n2n1	0	13	79*	i	-4	62*	61*
O=C(Nc1ccccc1F)N1CCc2ccccc2C1	0	2	4	0	-6	.	.
O=C(NCCCN1CCOCC1)c1cc2ccccc2cc1O	-2	-4	2	-2	.	.	.
CCOC(=O)c1cnc2cc3c(cn2c1=O)CCCC3	-8	12	94*	-3	1	+	+
